The supplement of paper PMC6992640
± gives the standard deviation of the averaged measurements.

Columns and labels:
Assay in all cases: cell viability (% of vehicle); higher = less cytotoxic
Settings in all cases: 10 µM; 72 h
[1] = test system: HCI01 (cells of a triple-negative basal-like breast cancer xenograft)
[2] = test system: HCI03 (cells of an ER-positive luminal breast cancer xenograft)
[3] = test system: HCI09 (cells of a triple-negative luminal androgen receptor type breast cancer xenograft)
[4] = test system: HCI11 (cells of an ER-positive luminal breast cancer xenograft)
[5] = test system: HCI13 (cells of an ER-positive luminal breast cancer xenograft)
[6] = test system: HCI16 (cells of a triple-negative basal-like breast cancer xenograft)
[7] = test system: UCD52 (cells of a triple-negative basal-like breast cancer xenograft)
[8] = test system: WHIM30 (cells of a triple-negative basal-like breast cancer xenograft)
[9] = test system: WHIM2 (cells of a triple-negative basal-like breast cancer xenograft)
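Note: PDX cells carrying CMV promoter-driven luciferase, viability read as total photon flux per second by IVIS imaging following D-luciferin, vehicle control 0.1% DMSO.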

SMILES	cell viability [1]	cell viability [2]	cell viability [3]	cell viability [4]	cell viability [5]	cell viability [6]	cell viability [7]	cell viability [8]	cell viability [9]
Cc1cc(C2CCCCC2)n(O)c(=O)c1 [Ciclopirox]	93 ± 59	67.7	26.8 ± 3.4	51.7	73.9 ± 3.7	117	92.7 ± 3.6	94.5 ± 12	
Nc1ccc(S(N)(=O)=O)cc1 [Sulfanilamide]	106 ± 25	127	97.7 ± 18	83.1	164 ± 9.1	120	94.6 ± 8.7	140 ± 13	105 ± 7.5
CC(C)(O)c1ccccc1CCC(SCC1(CC(=O)[O-])CC1)c1cccc(C=Cc2ccc3ccc(Cl)cc3n2)c1.[Na+] (stereo unspecified) [Montelukast Sodium]	41.5 ± 20	169	83.3 ± 85	103	45.5 ± 6.3	165		156.57 ± 0.11	50.8 ± 12
CCOc1cc(N)c(Cl)cc1C(=O)NCC1CN(Cc2ccc(F)cc2)CCO1.O=C(O)CC(O)(CC(=O)O)C(=O)O (stereo unspecified) [Mosapride Citrate]	138 ± 14	110	83.1 ± 9.6	116	103 ± 23	118	106 ± 2.8	136 ± 5.5	82.6 ± 16
CNCc1ccc(-c2[nH]c3cc(F)cc4c3c2CCNC4=O)cc1.O=P(O)(O)O	161.1 ± 0.84	104	76 ± 12	85.9	145 ± 9.1		126 ± 39		173 ± 26
O=C1Cc2cc(CCN3CCN(c4nsc5ccccc45)CC3)c(Cl)cc2N1 [Ziprasidone]	98.1 ± 6.7	102	82.1 ± 4.3	96.1	95.4 ± 36	67.2	86.8 ± 2	100 ± 20	95.6 ± 6.5
CC(=O)O.CC(=O)O.CCC(C)CC(C)CCCCCCCCC(=O)NC1CC(O)C(NCCN)NC(=O)C2C(O)CCN2C(=O)C(C(O)CCN)NC(=O)C(C(O)C(O)c2ccc(O)cc2)NC(=O)C2CC(O)CN2C(=O)C(C(C)O)NC1=O (stereo unspecified) [Caspofungin Acetate]	58.7 ± 28	115	84.5 ± 9.6	84.4	88 ± 5.7	115	71.4 ± 2.7	119 ± 2.4	94.1 ± 40
O=NN(CCCl)C(=O)NC1CCCCC1 [Lomustine]	94.4 ± 38	115	93.2 ± 13	95.2	83.2 ± 8.6	146	80.2 ± 12	125 ± 10	91.3 ± 13
CCC1=CC2CN(C1)Cc1c([nH]c3ccccc13)C(C(=O)OC)(c1cc3c(cc1OC)N(C)C1C(O)(C(=O)OC)C(OC(C)=O)C4(CC)C=CCN5CCC31C54)C2 (stereo unspecified) [Vinorelbine]	100 ± 15	105	70.5 ± 25	78.5	46 ± 4.7	167	57.5 ± 23	96.7 ± 3.6	60.5 ± 12
O=NN(CCCl)C(=O)NCCCl [Carmustine]	106 ± 24	166	99.9 ± 62	83.9	134 ± 22		116 ± 5.4	123 ± 8.1	96.23 ± 0.26
CC(Nc1ncnc2nc[nH]c12)c1cc2cccc(Cl)c2c(=O)n1-c1ccccc1 (stereo unspecified)	91.5 ± 1.5	53.1	71.9 ± 26	66.4	45.8 ± 4.9	81.8	67.3 ± 1.7	95.3 ± 2.1	51.1 ± 15
CCCCOc1ccc(OCCCN2CCOCC2)cc1.Cl [Pramoxine HCl]	137.9 ± 0.65	103	92.4 ± 8.4	112	83.5 ± 24	116	79.6 ± 6	133 ± 23	166 ± 12
NC(=O)N1CCC(CC(=O)N2CCC(C3c4ncc(Br)cc4CCc4cc(Cl)cc(Br)c43)CC2)CC1 (stereo unspecified) [Lonafarnib]	72.5 ± 68	121	12.8 ± 2.5	163	43.2 ± 17	170		115 ± 7.2	126 ± 12
Cc1cc2c(s1)=Nc1ccccc1NC=2N1CCN(C)CC1 [Olanzapine]	90.18 ± 0.87	107	105 ± 2.8	88.7	88.6 ± 14	112	87.7 ± 4.5	107 ± 16	90.9 ± 8.5
Clc1ccc(CCC(Cn2ccnc2)Sc2c(Cl)cccc2Cl)cc1.O=[N+]([O-])O (stereo unspecified) [Butoconazole nitrate]	67.2 ± 44	99.5	36.7 ± 9.7	143	39.6 ± 1.4	186	74.6 ± 3.6	190 ± 7.9	53.8 ± 16
Cc1cc(C2CCCCC2)n(O)c(=O)c1.NCCO [Ciclopirox ethanolamine]	113 ± 52	60.3	31.7 ± 9.4	69.4	59.3 ± 3.2	123	63.4 ± 8.2	86.4 ± 7	
CCCCCOc1ccc(-c2cc(-c3ccc(C(=O)NC4CC(O)C(O)NC(=O)C5C(O)C(C)CN5C(=O)C(C(O)CC(N)=O)NC(=O)C(C(O)C(O)c5ccc(O)c(OS(=O)(=O)[O-])c5)NC(=O)C5CC(O)CN5C(=O)C(C(C)O)NC4=O)cc3)no2)cc1.[Na+] (stereo unspecified) [Micafungin sodium]	104 ± 7.9	96.4	85.7 ± 5.6	92.6	113 ± 4	93.3	75.7 ± 12	99 ± 12	39.4 ± 2.2
C#CCC(Cc1cnc2nc(N)nc(N)c2n1)c1ccc(C(=O)NC(CCC(=O)O)C(=O)O)cc1 (stereo unspecified) [Pralatrexate]	134 ± 15	117	102 ± 11	115	157 ± 27	103	110 ± 8.8	117 ± 4.2	121 ± 10
Cc1nccn1CC1CCc2c(c3ccccc3n2C)C1=O.Cl (stereo unspecified) [Ondansetron HCl]	126 ± 18	123	93.6 ± 9.8	111	96.7 ± 2.7	104	80.3 ± 1	128 ± 9.2	83.9 ± 22
Cn1c(=O)c2c(ncn2CC2OCCO2)n(C)c1=O [Doxofylline]	110 ± 27	117	95.6 ± 12	100	82.8 ± 4.8	105	96.4 ± 3.6	100 ± 9	102 ± 11
C=C1C(CO)C(O)CC1n1cnc2c(=O)nc(N)[nH]c21.O (stereo unspecified) [Entecavir Hydrate]	110 ± 5.2	104	91.1 ± 4.7	99.5	82.7 ± 5.4	108	103 ± 13	107 ± 9.8	81.3 ± 11
CC(C)(Oc1ccc(C2CC2(Cl)Cl)cc1)C(=O)O (stereo unspecified) [Ciprofibrate]	96 ± 14	126	94.3 ± 11	79.4	110 ± 12	114	96.2 ± 2.9	127 ± 15	120 ± 3.9
